Where a name gives a salt, the structure may show the parent alone.
Columns and labels:
Experiment in all cases: Euclidean distance of Cell Painting phenotypic profile (signed KS, 77 features) to DMSO centroid (dimensionless distance); 5 or 10 uM (library dependent); higher = stronger phenotypic change vs DMSO (phenoactivity)
Conditions in all cases: 48 h
786-O = tested on: 786-O
Summary of the method: (§1)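 Five cancer lines and a healthy fibroblast line received library compounds at 10 or 5 uM (library-dependent, 0.1% DMSO final) for 48 h. Stained cells were imaged confocally at 20X (9 fields/well). Harmony extracted 77 features, each scored as a signed Kolmogorov-Smirnov statistic against same-plate vehicle wells. Profiles were plate-position corrected, correlation-weighted and replicate-averaged at the top dose. Phenoactivity is the Euclidean distance from each profile to the median vehicle profile.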

A549 = tested on: A549
Summary of the method: as §1

DU145 = tested on: DU145
Summary of the method: as §1

FB = tested on: FB
Summary of the method: as §1

HEPG2 = tested on: HEPG2
Summary of the method: as §1

OVCAR4 = tested on: OVCAR4
Summary of the method: as §1

| SMILES | Euclidean distance (786-O) | Euclidean distance (A549) | Euclidean distance (DU145) | Euclidean distance (FB) | Euclidean distance (HEPG2) | Euclidean distance (OVCAR4) |
| --- | --- | --- | --- | --- | --- | --- |
| CC[C@@H]1C(=O)N(C)c2cnc(Nc3ccc(C(=O)N[C@H]4CC[C@H](N5CCN(CC6CC6)CC5)CC4)cc3OC)nc2N1C(C)C [Volasertib (BI 6727)] | 4.44 | 4.28 | 4.03 | 5.55 | 3.66 | 4.01 |
| CCc1ccc(OCc2ccccc2C(=O)Nc2ccc3nc(C)cc(N)c3c2)cc1 | 4.35 | 4.14 | 3.63 | 5.25 | 5.11 | 4.53 |
| CC1(C)S[C@@H]2[C@H](NC(=O)COc3ccccc3)C(=O)N2[C@H]1C(=O)O [Penicillin V potassium salt] | 1.25 | 1.22 | 1.35 | 0.767 | 0.481 | 1.67 |
| Cc1c(Cc2ccc3ccccc3n2)c2cc(F)ccc2n1CC(=O)O | 1.27 | 1.14 | 0.888 | 1.16 | 2.13 | 1.52 |
| C[C@H]1c2cccc(O)c2C(=O)C2=C(O)[C@]3(O)C(=O)C(C(N)=O)=C(O)[C@@H](N(C)C)[C@@H]3[C@@H](O)[C@@H]21 [Doxycycline] | 1.5 | 1.3 | 0.845 | 0.954 | 0.564 | 1.67 |
| CCC[C@H](N[C@@H](C)C(=O)N1[C@H](C(=O)O)C[C@@H]2CCCC[C@@H]21)C(=O)OCC [Perindopril Erbumine] | 1.37 | 0.943 | 1.24 | 0.906 | 1.41 | 0.854 |
| O=S(=O)(c1ccccc1)c1cnc2c(N3CCNCC3)cccc2c1 | 0.96 | 0.917 | 0.761 | 0.827 | 1.94 | 0.986 |
| CC(/C=C1\SC(=S)N(CC(=O)O)C1=O)=C\c1ccccc1 [Epalrestat] | 1.29 | 1.2 | 0.915 | 1.45 | 0.723 | 0.848 |
| COc1ccc2c3c1O[C@H]1C[C@@H](O)C=C[C@@]31CCN(C)C2 [Galanthamine] | 0.802 | 1.14 | 0.605 | 0.959 | 0.423 | 0.852 |
| CCS(=O)(=O)CCn1c([N+](=O)[O-])cnc1C [Tinidazole] | 0.626 | 0.68 | 0.693 | 0.579 | 0.533 | 1.48 |
| C[N+](C)(C)CC(=O)O [Betaine] | 1.1 | 0.84 | 0.542 | 0.947 | 1.41 | 0.81 |
| CCCCNC(=O)NS(=O)(=O)c1ccc(C)cc1 [Tolbutamide] | 1.41 | 0.625 | 0.836 | 0.823 | 0.337 | 0.856 |
| C[C@@H](O)[C@H]1C(=O)N2C(C(=O)O)=C([C@H]3CCCO3)S[C@H]12 [Faropenem Sodium] | 1.24 | 0.485 | 1 | 0.587 | 0.554 | 0.718 |
| CNNCc1ccc(C(=O)NC(C)C)cc1 [Procarbazine HCl] | 1.36 | 0.988 | 1.23 | 1.25 | 0.885 | 0.933 |
| Nc1ccn([C@@H]2CS[C@H](CO)O2)c(=O)n1 [Lamivudine] | 0.725 | 0.508 | 0.589 | 1 | 1.07 | 0.623 |
| CC(C)c1nc(CN(C)C(=O)N[C@H](C(=O)N[C@@H](Cc2ccccc2)C[C@H](O)[C@H](Cc2ccccc2)NC(=O)OCc2cncs2)C(C)C)cs1 [Ritonavir] | 1.49 | 1.26 | 1.08 | 1.35 | 1.58 | 1.77 |
| COc1ccccc1[C@H](Cn1c(=O)n(C(C)(C)C(=O)O)c(=O)c2c(C)c(-c3ncco3)sc21)OC1CCOCC1 [Firsocostat (GS-0976)] | 0.952 | 0.95 | 1.31 | 1.74 | 1.31 | 1.15 |
| CC1CNc2c(cccc2S(=O)(=O)N[C@@H](CCCNC(=N)N)C(=O)N2CC[C@@H](C)C[C@@H]2C(=O)O)C1 (stereo partly drawn) [Argatroban] | 0.618 | 0.352 | 0.62 | 0.896 | 0.99 | 0.903 |
| CC(C)c1ccc(NC(=O)Cn2cnc3c2c(=O)n(C)c(=O)n3C)cc1 | 1.03 | 1.06 | 1.22 | 0.919 | 0.953 | 1.16 |
| CNC(=O)[C@@H](NC(=O)[C@H](CC(C)C)[C@H](O)C(=O)NO)C(C)(C)C [Marimastat (BB-2516)] | 1.09 | 2.02 | 1.14 | 1.06 | 0.866 | 1.4 |
| C[C@H]1O[C@@H](n2cc(F)c(=O)[nH]c2=O)[C@H](O)[C@@H]1O [Doxifluridine] | 0.747 | 1.07 | 0.886 | 0.864 | 2.72 | 1.03 |
| CCn1c(=O)c(-c2cc(NC(=O)Nc3ccccc3)c(F)cc2Br)cc2cnc(NC)cc21 | 1.21 | 1.59 | 1.77 | 2.62 | 1.61 | 1.1 |
| N#CCNC(=O)c1ccc(-c2ccnc(Nc3ccc(N4CCOCC4)cc3)n2)cc1 [Momelotinib (CYT387)] | 2.83 | 3.71 | 3.36 | 3.49 | 2.74 | 2.48 |

— the supplement of paper PMC10127200
